This is an account of results in PubChem BioAssay (EPA / NIEHS).

The target of experiment [1] is Cellular tumor antigen p53 (Homo sapiens) (UniProt P04637). Description: TOX21_p53_BLA_p2_ratio: Tox21 HCT-116 p53 Agonism Beta-lactamase Assay, Ratio, Phase 2 (AID 2283592). Put shortly:
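Plated HCT116 p53-bla cells (4000/well) received compound after 5 h, then 16 h at 37C/5% CO2. CCF4-AM added, 2 h RT. Ratio of 460 to 530 nm emission taken as the p53 reporter signal.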

For experiment [2] the target is unchanged. Put plainly: TOX21_p53_BLA_p3_ratio: Tox21 HCT-116 p53 Agonism Beta-lactamase Assay, Ratio, Phase 3 (AID 2283596). Put shortly:
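Cells were seeded at 4000/well, rested 5 h at 37C, then dosed with DMSO compound solutions (217-fold dilution) for 16 h. CCF4-AM substrate was loaded for 2 h at room temperature, and the 460/530 nm emission ratio was fitted for gain of signal versus DMSO.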

The nature of experiment [3]: TOX21_p53_BLA_p4_viability: Viability Assessment in the Tox21 HCT-116 p53 Agonism Beta-lactamase Assay, Phase 4 (AID 2283597).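 Further: hits lower the luminescence signal meaning cytotoxicity.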 Put shortly: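 Readout: ATP luminescence (CellTiter-Glo), measured 30 min after reagent addition at RT. The reagent followed a 2 h CCF4-AM incubation, and the cells had been exposed to compound for 16 h at 37C.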
Experiment [4] has as its target Cellular tumor antigen p53 (Homo sapiens) (UniProt P04637). Description: TOX21_p53_BLA_p5_ratio: Tox21 HCT-116 p53 Agonism Beta-lactamase Assay, Ratio, Phase 5 (AID 2283599). Put shortly: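 HCT-116 cells carrying a p53-inducible beta-lactamase reporter were seeded at 4000 cells/well and dosed after 5 h with compound in DMSO (217-fold dilution). After 16 h at 37C, CCF4-AM substrate was added for 2 h, and the 460/530 nm emission ratio was scored as gain-of-signal versus DMSO.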

The nature of experiment [5]: TOX21_p53_BLA_p5_viability: Viability Assessment in the Tox21 HCT-116 p53 Agonism Beta-lactamase Assay, Phase 5 (AID 2283600). Put shortly:
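Workflow: seed 4000 cells per well, wait 5 h, add compounds (DMSO, 217-fold dilution), incubate 16 h, load CCF4-AM 2 h, add CellTiter-Glo, read luminescence after 30 min.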

The target in experiment [6] is Cellular tumor antigen p53 (Homo sapiens) (UniProt P04637). Description: TOX21_p53_BLA_p4_ratio: Tox21 HCT-116 p53 Agonism Beta-lactamase Assay, Ratio, Phase 4 (AID 2283601). An outline of the steps:
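HCT116 cells carrying an inducible beta-lactamase reporter were plated at 4000 cells/well, rested 5 h, then exposed to compounds in DMSO (217-fold dilution) for 16 h at 37C. CCF4-AM substrate was loaded 2 h at room temperature; 460/530 nm emission ratio scored gain-of-signal versus DMSO.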

Experiment [7] can be described thus: CCTE_Harrill_HTTr_Viability_MCF7: CCTE's 6-hour Cell Viability Assessment for the High-Throughput Transcriptomics (HTTr) Platform, in MCF-7 cells cultured in DMEM + 10% fetal bovine serum, Harrill Lab (AID 2284010; active means hit-call score of the fitted dose curve at least 0.9, where 1 is the maximum; inactive means score below 0.9). An outline of the steps:
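Read-out is propidium iodide gain of signal by high-content imaging, reflecting membrane integrity loss. Measurements are taken 6 h after dosing, eight concentrations per chemical, with DMSO serving as baseline for bidirectional curve fitting.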

Experiment [8] can be described thus: CCTE_Harrill_HTTr_Apoptosis_MCF7: CCTE's 6-hour Apoptosis Assessment for the High-Throughput Transcriptomics (HTTr) Platform, in MCF-7 cells cultured in DMEM + 10% fetal bovine serum, Harrill Lab (AID 2284011; active means hit-call score of the fitted dose curve at least 0.9, where 1 is the maximum; inactive means score below 0.9). Put shortly: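 MCF-7 (DMEM + 10% FBS), 384-well; 8-pt dilution series, 6 h chemical exposure; caspase-3/7 activation via CellEvent Caspase 3/7 Green, HCI; bidirectional fit vs DMSO.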

Experiment [9] is described as follows: CCTE_Harrill_HTTr_CellCount_MCF7: CCTE's Cell Proliferation Assessment for the High-Throughput Transcriptomics (HTTr) Platform, Harrill Lab (AID 2284012).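 Further: cells exposed to compound for six hours; intended direction is loss of nuclei count meaning fewer cells.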 An outline of the steps:
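Cell count served as viability reporter: loss of Hoechst-stained nuclei, counted by high content imaging, marks decreased growth or survival. Exposure was 6 h in MCF-7 cells across eight concentrations, with DMSO as baseline.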

Experiment [10] is described as follows: TOX21_p53_BLA_p3_viability: Viability Assessment in the Tox21 HCT-116 p53 Agonism Beta-lactamase Assay, Phase 3 (AID 2283593).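 Further: cells exposed to compound for 16 h before reading.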 Put shortly:
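HCT-116 cells (4000/well) rested 5 h at 37C, then got DMSO compounds by pin tool (217-fold dilution) for 16 h at 37C, 5% CO2. After the bla read, CellTiter-Glo was added and luminescence read at 30 min, room temperature.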

The target in experiment [11] is Thyroid hormone receptor alpha (Rattus norvegicus) + Thyroid hormone receptor beta (Rattus norvegicus) (UniProt P18113+P63059). Put plainly: TOX21_TR_LUC_GH3_Antagonist_Followup: Tox21 GH3 Thyroid Hormone Receptor Antagonism Luciferase Follow-Up Assay (AID 2283942). An outline of the steps: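 In a GH3 luciferase reporter line, test chemicals spanning 92 uM to 5nM final are co-incubated 24 h with 1.0 nM T3. Activity is expressed as relative luminescence units and analysed relative to DMSO.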

The target of a further experiment is THRB (gene 7068) (UniProt P10828). Put plainly: TOX21_TRB_BLA_Antagonist_Followup_ratio: Tox21 Thyroid Hormone Receptor beta Antagonism Beta-lactamase (BLA) Follow-Up Assay, Ratio (AID 2283958). Put shortly: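 Cells were plated and allowed to attach for 5 h, then dosed with compounds in DMSO at 11 concentrations for 18 h at 37C. Beta-lactamase reporter activity was measured via CCF4-AM FRET as the 460:530 nm ratio.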
Sequence of THRB (gene 7068) (P10828 whole entry, looked up): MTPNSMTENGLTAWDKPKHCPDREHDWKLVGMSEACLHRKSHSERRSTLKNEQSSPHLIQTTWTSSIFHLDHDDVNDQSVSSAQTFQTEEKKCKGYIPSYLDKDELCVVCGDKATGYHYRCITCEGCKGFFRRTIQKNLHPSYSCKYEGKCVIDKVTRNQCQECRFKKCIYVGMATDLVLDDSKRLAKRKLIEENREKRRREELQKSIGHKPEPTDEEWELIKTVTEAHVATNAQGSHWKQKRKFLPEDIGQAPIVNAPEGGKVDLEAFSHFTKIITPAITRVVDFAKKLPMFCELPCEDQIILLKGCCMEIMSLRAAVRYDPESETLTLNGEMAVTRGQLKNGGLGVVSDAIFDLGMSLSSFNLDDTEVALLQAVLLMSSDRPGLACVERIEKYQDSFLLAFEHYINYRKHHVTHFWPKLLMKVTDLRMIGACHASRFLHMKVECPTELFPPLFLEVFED

Experiment [12] can be described thus: TOX21_TRB_BLA_Antagonist_Followup_viability: Viability Assessment in the Tox21 Thyroid Hormone Receptor beta Antagonism Beta-lactamase (BLA) Follow-Up Assay (AID 2283961). An outline of the steps: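 TRβ-bla HEK293T (human TRβ LBD fused to GAL4 DBD), 3,000 cells/well, 2% charcoal-stripped FBS, phenol red-free medium; 18 h compound exposure, 37C; CellTiter-Glo 30 min RT; luminescence, loss-of-signal readout.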

The target of experiment [13] is Retinoic acid receptor RXR-alpha (Homo sapiens) (UniProt P19793). Description: TOX21_TR_RXR_BLA_Antagonist_Followup_ratio: Tox21 Thyroid Hormone Receptor beta Retinoid X Receptor alpha (RXRa) Antagonism Beta-lactamase (BLA) Follow-Up Assay, Ratio (AID 2283972). An outline of the steps:
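HEK293T RXRa-bla, 2% charcoal-stripped FBS medium, 16 h compound exposure at 37C, qHTS 11 conc x3. CCF4 FRET ratio ch2/ch1 (460:530), DMSO = baseline, loss-of-signal fit.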

Experiment [14] can be described thus: TOX21_TR_RXR_BLA_Antagonist_Followup_viability: Viability Assessment in the Tox21 Thyroid Hormone Receptor beta Retinoid X Receptor alpha (RXRa) Antagonism Beta-lactamase (BLA) Follow-Up Assay (AID 2283979). Put shortly:
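RXRa-UAS-bla HEK293T cells seeded 2,500/well in phenol red-free DMEM with 2% charcoal-stripped FBS, attached 5 h, then exposed to compounds at 11 concentrations in triplicate for 16 h at 37C/5% CO2. Viability read by CellTiter-Glo ATP luminescence; bidirectional fit versus DMSO.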

“And” between values parts separate entries of the source, which are not always exact repeats. Equal entries are not always repeated. Records with an inconclusive call do not appear. A structure can be active in one record and inactive in another. The source made the active and inactive calls. How the source made its calls, unless noted: active means hit-call score of the fitted dose curve at least 0.9, where 1 is the maximum; inconclusive means response in the unintended direction; inactive means score below 0.9.

Sequence of Cellular tumor antigen p53 (Homo sapiens) (P04637 whole entry, looked up): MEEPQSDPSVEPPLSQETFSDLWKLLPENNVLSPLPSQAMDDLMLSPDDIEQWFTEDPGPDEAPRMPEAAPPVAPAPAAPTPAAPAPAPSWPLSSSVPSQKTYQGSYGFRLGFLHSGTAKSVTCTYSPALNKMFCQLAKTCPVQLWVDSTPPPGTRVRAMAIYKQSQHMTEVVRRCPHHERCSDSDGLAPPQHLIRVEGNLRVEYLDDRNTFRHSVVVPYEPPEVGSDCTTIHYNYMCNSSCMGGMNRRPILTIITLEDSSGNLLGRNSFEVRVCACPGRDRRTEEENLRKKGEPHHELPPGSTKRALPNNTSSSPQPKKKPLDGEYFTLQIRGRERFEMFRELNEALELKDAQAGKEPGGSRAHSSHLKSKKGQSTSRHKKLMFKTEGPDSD
Sequence of Retinoic acid receptor RXR-alpha (Homo sapiens) (P19793 whole entry, looked up): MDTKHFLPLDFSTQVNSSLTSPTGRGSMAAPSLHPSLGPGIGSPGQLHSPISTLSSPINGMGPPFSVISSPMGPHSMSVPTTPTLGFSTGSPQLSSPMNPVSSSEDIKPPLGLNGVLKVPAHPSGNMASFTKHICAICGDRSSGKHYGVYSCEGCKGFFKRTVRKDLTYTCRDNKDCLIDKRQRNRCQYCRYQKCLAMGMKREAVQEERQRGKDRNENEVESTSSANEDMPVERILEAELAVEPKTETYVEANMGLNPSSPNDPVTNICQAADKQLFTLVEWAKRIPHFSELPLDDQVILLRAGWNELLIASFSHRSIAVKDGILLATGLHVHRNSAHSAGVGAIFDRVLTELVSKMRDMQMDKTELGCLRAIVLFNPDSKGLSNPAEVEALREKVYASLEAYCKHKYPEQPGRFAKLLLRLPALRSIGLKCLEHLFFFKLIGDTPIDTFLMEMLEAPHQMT

Regarding `Cc1cnc(C(=O)NCCc2ccc(S(=O)(=O)NC(=O)NC3CCCCC3)cc2)cn1`, the result in [1], in experiment [2], in [3], in experiment [4], in experiment [5] and in experiment [6] was inactive. The outcome in experiment [7], in experiment [8] and in experiment [9] was inactive.

For the molecule `N[C@@H](Cc1cnc[nH]1)C(=O)O`, the outcome in experiment [1], in [10], in [3] and in experiment [5] was inactive.

As for `CCc1ccccc1CC`, the result in experiment [1], in experiment [10], in [3], in experiment [4], in [6] and in [7] was inactive. The outcome in experiment [8] and in experiment [9] was inactive.

Turning to `CCSC(=O)N(CC)CC`, the result in [10], in experiment [2] and in experiment [4] was inactive.

Consider `NC(=O)c1cccc([N+](=O)[O-])c1`, for which the outcome in experiment [1], in experiment [2], in [3], in [4] and in experiment [5] was inactive.

In the case of `Oc1cn2c(n1)Nc1ccc(Cl)c(Cl)c1C2`, the molecule was called inactive in [10], in experiment [2], in experiment [4], in experiment [5] and in [6].

As to `CC(CCc1ccc(O)cc1)NCCc1ccc(O)c(O)c1` (stereo unspecified), the outcome in [1], in experiment [2] and in [3] was inactive. Also, the AC50 in experiment [6] was 43.6 µM (active).

For the molecule `Nc1nnnn1-c1ccccc1`, the outcome in experiment [1], in experiment [2], in experiment [3], in [4] and in [5] was inactive.

Regarding `CN1[C@@H]2CCC[C@H]1CC(NC(=O)c1nn(C)c3ccccc13)C2` (stereo partly specified), the result in experiment [1], in experiment [10], in [3] and in [5] was inactive.

As for `CC1=CC(=O)CC(C)(C)C1(O)/C=C/C(C)=C\C(=O)O` (stereo unspecified), the outcome in experiment [10], in [3], in experiment [4], in experiment [5] and in experiment [6] was inactive.

As for `CCOc1ccccc1C(N)=O`, the outcome in experiment [1], in [2], in experiment [3], in [4], in experiment [5] and in [6] was inactive.

For `CCCCN(CCCC)C(=S)SSC(=S)N(CCCC)CCCC`, the call in [10], in [4] and in experiment [5] was inactive.

For the molecule `CN(C)CCN(Cc1cccs1)c1ccccn1`, the result in [1], in experiment [2], in experiment [4] and in experiment [6] was inactive.

With `COc1c(N2C[C@@H]3CCCN[C@@H]3C2)c(F)cc2c(=O)c(C(=O)O)cn(C3CC3)c12`, the outcome in [1], in experiment [2], in [4] and in experiment [6] was inactive.

Turning to `COc1ccc(NC(C)=O)cc1`, the result in experiment [1], in experiment [10], in experiment [3] and in experiment [5] was inactive.

As to `NC(=O)CC[C@@H]1NC(=O)[C@H](Cc2ccccc2)NC(=O)[C@H](Cc2ccc(O)cc2)NC(=O)CCSSC[C@@H](C(=O)N2CCC[C@H]2C(=O)N[C@@H](CCCN=C(N)N)C(=O)NCC(N)=O)NC(=O)[C@H](CC(N)=O)NC1=O`, the outcome in experiment [1], in experiment [2], in experiment [4] and in experiment [6] was inactive.

With `O=P(O)(O)OC(CO)CO`, the outcome in experiment [1], in [10], in experiment [3] and in experiment [5] was inactive.

Regarding `Nc1ccc2cc3ccc(N)cc3nc2c1`, the AC50 in [1] is 968 nM (active) and 3.15 µM (active); in [2], 2.62 µM (active) and 5.87 µM (active); in experiment [4], 2.96 µM (active) and 4.81 µM (active); in experiment [6], 1.64 µM (active) and 3.71 µM (active); in [11] it was 13.1 µM (active); with THRB (gene 7068) it was 32.4 µM (active) and 28.8 µM (active). The AC50 in [12] is 19.5 µM (active); in experiment [13], 17.5 µM (active) and 7.59 µM (active). Also, the result in experiment [12] and in [14] was inactive.

For the molecule `CCCc1c2oc(C(=O)O)cc(=O)c2cc2c(=O)cc(C(=O)O)n(CC)c12`, the call in [10], in experiment [2], in experiment [3], in experiment [4] and in experiment [6] was inactive.

As to `CCn1cc(C(=O)O)c(=O)c2cc(F)c(N3CCNCC3)cc21`, the outcome in [1], in experiment [2], in [3], in experiment [4] and in experiment [6] was inactive.

For `NCCCC[C@H](N)C(=O)O`, the outcome in experiment [1], in experiment [2], in experiment [4] and in [6] was inactive.

As to `NS(=O)(=O)Cc1noc2ccccc12`, the result in experiment [1], in [10], in experiment [3], in experiment [4] and in experiment [6] was inactive.

Regarding `C[C@H](Cc1ccc(O)c(O)c1)[C@@H](C)Cc1ccc(O)c(O)c1`, the result in experiment [10], in experiment [4] and in experiment [6] was inactive. For the same molecule, in experiment [3], the AC50 is 25.9 µM (active).

Turning to `O=C(NCCN1CCOCC1)c1ccc(Cl)cc1`, the outcome in experiment [1], in experiment [2], in experiment [3], in [4], in experiment [5] and in experiment [6] was inactive.

As for `CCCCCCCCCCCCCCCCCCCl`, the molecule was classed as inactive in experiment [10], in experiment [3], in experiment [4], in experiment [5] and in experiment [6].

Consider `O=C1N=C(O)CN1N=Cc1ccc(-c2ccc([N+](=O)[O-])cc2)o1`, for which the molecule was classed as inactive in experiment [10], in experiment [2], in [3], in experiment [4], in experiment [5] and in [6].

Turning to `Cn1nnc2c(C(N)=O)ncn2c1=O`, the result in experiment [1], in experiment [2], in [4], in [5] and in experiment [6] was inactive.
